Screens (PubChem BioAssay)
Nrf2 ARE act = activators of Nrf2 (ARE) signaling; AREc32 ARE-luciferase reporter (MCF7-derived line), luminescence, 24 h; Potency, µM (doses to about 46.1 µM), without a hit: top-dose activation, actives largely listed as activators; 410,000 tested, 0.31% active; AID 624171; note: % of control where 0% means no effect; nearly all actives have a fitted effect of over 65% in size
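ARE-driven firefly luciferase activity in AREc32 cells measured after a 24 hr compound exposure at 37 deg C, using Steady-Glo reagent and a 30 min room-temperature hold.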
Nrf2 block = Nrf2 pathway inhibition | A549 ARE-Fluc reporter, luciferase luminescence, 18-24 h | Potency, µM (top dose mostly 46 µM), for the others: top-dose activity change, negative = inhibition, hits mostly inhibitors | 360,000 tested, 2.1% active | AID 504444; note: % is set by controls: 0 for no effect and ±100 for the full control effect; nearly all actives have a fitted effect of over 60% in size
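Concentration-response testing used A549 ARE_Fluc cells at 5000 cells/well. Following an 18-24 h compound incubation, viability was read by fluorescence (Ex 405/Em 525) and luciferase output by luminescence.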
A549 viability = counter-screen for Nrf2 inhibitors: cytotoxicity in A549 cells; 390,000 tested, 0.16% active; Potency, µM (top dose mostly 46 µM), for the others: top-dose activity change, negative = cytotoxicity, hits mostly inhibitors; A549 ARE-Fluc cells, CellTiter-Fluor viability, 18-24 h; AID 504648; note: % is set by controls: 0 for no effect and ±100 for the full control effect
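Cytotoxicity counterscreen: CellTiter-Fluor fluorescence was measured in A549 ARE_Fluc cells after 18-24 h of compound exposure in a concentration series. The subsequent BugLite luminescent read reports ARE-luciferase activity.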
Pin1 inh = blocks the human prolyl isomerase Pin1 | Q13526 | Pin1 FP peptide displacement, HiFluor488, 10 min | Potency, µM (doses to about 115 µM), for inactives: at the highest dose activity, negative = inhibition, usual class: inhibitors | 390,000 tested, 0.009% active | AID 504891; active = well fitted inhibition curve with a large enough effect in the polarisation, with a control signal flat, not every such curve was filed as active; inconclusive = small, poorly fitted or top-dose-only effect, or effect the other way, or a change in a side signal; inactive = no such curve, though single readings can be large or run the other way; the % refers to the polarisation; note: % is set by controls: 0 for no effect and ±100 for the full control effect
Target sequence (Q13526 whole entry, looked up): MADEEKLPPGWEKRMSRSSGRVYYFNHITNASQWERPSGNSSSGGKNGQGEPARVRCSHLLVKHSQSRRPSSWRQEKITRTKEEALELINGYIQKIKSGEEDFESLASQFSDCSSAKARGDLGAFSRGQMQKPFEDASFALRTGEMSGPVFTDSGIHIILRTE
Starred values were filed as active, the others as inactive; [ ] = dose if it differs, or a comment. This is a sample that favours compounds with a hit; in the whole collection about 2.2% have one here. Unless noted, calls come from the whole dose curve; as a rule, active = well fitted curve in the direction sought with a large enough effect; inconclusive = small, poorly fitted or top-dose-only effect, or another doubt; inactive = no such curve, though single readings can be large; an effect the other way counts as inactive or inconclusive. Potency is the fitted concentration of half-maximal effect.

CCc1ccc(N2CCn3c2nc2c3c(=O)n(Cc3c(F)cccc3Cl)c(=O)n2C)cc1 was read as Nrf2 ARE act -1%, Nrf2 block 23µM*, A549 viability -8% and Pin1 inh 14%.
`CCOc1ccccc1NC(=O)C(C)Sc1nc2c(c(=O)[nH]1)CCCC2` (stereo not given) gave Nrf2 ARE act 15%, Nrf2 block -6%, A549 viability 0% and Pin1 inh 1%.
For CCCCn1c(NC(=O)c2ccccc2Cl)c(C#N)c2nc3ccccc3nc21 the results were Nrf2 ARE act 3%, Nrf2 block 13µM*, A549 viability inconclusive and Pin1 inh inconclusive.
Screening Cc1cccc(N2CCN(C(=O)c3cc4c(=O)n(C)c5ccccc5c4s3)CC2)c1C returned Nrf2 ARE act 0%, Nrf2 block 14%, A549 viability 7% and Pin1 inh 0%.
`COc1ccc(NC(=O)C2CCCN(S(=O)(=O)c3ccc(F)cc3)C2)cc1` (stereo not given) gave Nrf2 ARE act 0%, Nrf2 block -10%, A549 viability -1% and Pin1 inh -13%.
COC(=O)c1cc2c(=O)c3ccccc3oc2nc1C was read as Nrf2 ARE act 7.9µM*, Nrf2 block inconclusive, A549 viability 0% and Pin1 inh -5%.
Screening CCCN(C(=O)c1ccco1)c1nnc(-c2cccc(C)c2)s1 returned Nrf2 ARE act 10µM*, Nrf2 block inconclusive, A549 viability 24% and Pin1 inh -8%.
Screening COCc1nnc(NC(=O)c2ccc(S(=O)(=O)N(C)c3ccccc3)cc2)o1 returned Nrf2 ARE act -2%, Nrf2 block inconclusive, A549 viability 4% and Pin1 inh -1%.
For CCOc1ccc(CNC(=O)C2CCCN(S(=O)(=O)N(C)c3ccc(F)cc3)C2)cc1OC (stereo not given) the results were Nrf2 ARE act 1%, Nrf2 block inconclusive, A549 viability -13% and Pin1 inh -1%.
`CCc1c(C)nc2ncnn2c1N1CCCC(C(=O)NCc2ccc3c(c2)OCO3)C1` (stereo not given) gave Nrf2 ARE act -1%, Nrf2 block 10µM*, A549 viability -1% and Pin1 inh -8%.
CC(C)(C)c1ccc(S(=O)(=O)N2CCC(c3nc4ccc(Cl)cc4[nH]3)CC2)cc1 was read as Nrf2 ARE act 4%, Nrf2 block 16µM*, A549 viability inconclusive and Pin1 inh 21%.
`COC(=O)C1=C[C@@H](C(=O)OC)C2C3=C(C(=O)[C@@]2(C)NC(=O)c2ccccc2)[C@H](C)n2c(=O)n(-c4ccccc4)c(=O)n2[C@@H]3C1` (stereo not given in full) gave Nrf2 block 2%, A549 viability 19% and Pin1 inh -6%.
`O=C(c1ccc2c(=O)n(Cc3ccco3)c(=S)[nH]c2c1)N1CCN(Cc2ccc3c(c2)OCO3)CC1` gave Nrf2 block 16µM*, A549 viability inconclusive and Pin1 inh inconclusive.
For Fc1cccc(Cl)c1Cc1noc(/C=C/c2ccccc2)n1 the results were Nrf2 ARE act 16µM*, Nrf2 block inconclusive, A549 viability 0% and Pin1 inh 5%.
COc1ccc(N2CCN(c3ccc(-c4nc(-c5ccccc5)no4)cc3[N+](=O)[O-])CC2)cc1 was read as Nrf2 ARE act 4%, Nrf2 block -14%, A549 viability 1% and Pin1 inh 1%.
For CN(CCc1ccccc1)C(=O)c1ccc(NC(=O)Cc2cccc(NC(=O)C3CCN(C(=O)CCc4ccccc4)CC3)c2)cc1 the results were Nrf2 ARE act 4%, Nrf2 block -28%, A549 viability 4% and Pin1 inh 55%.
`O=C(Nc1ccc(S(=O)(=O)NCCc2ccccc2)cc1)c1ccncc1` gave Nrf2 ARE act -1%, Nrf2 block 21µM*, A549 viability -11% and Pin1 inh 1%.
Screening Cc1ccc(CN(Cc2cc3cc(C)ccc3[nH]c2=O)Cc2nnnn2Cc2ccccc2)cc1 returned Nrf2 block -3%, A549 viability -1% and Pin1 inh 1%.
CCN1CCN(c2cccc(Nc3nn4c(=O)c5ccccc5nc4s3)c2)CC1 was read as Pin1 inh 8%.
For COc1cc2c(cc1OC)C(c1ccc(-c3cc(Cl)ccc3Cl)o1)=NCC2 the results were Nrf2 ARE act -1%, Nrf2 block 16µM*, A549 viability inconclusive and Pin1 inh inconclusive.
Screening CCOc1cc(CNCc2cc(OC)cc(OC)c2)ccc1OC returned Nrf2 ARE act 1%, Nrf2 block 8.2µM*, A549 viability -8% and Pin1 inh -6%.
For COc1cccc(C2CC(c3ccc(Br)cc3)=NN2C(=O)c2ccncc2)c1OC (stereo not given) the results were Nrf2 ARE act 3%, Nrf2 block 18µM*, A549 viability -15% and Pin1 inh 6%.
Screening O=C(c1cnn2c(C(F)F)cc(-c3ccccc3)nc12)N1CCc2ccccc2C1 returned Nrf2 ARE act 0%, Nrf2 block 23µM*, A549 viability inconclusive and Pin1 inh 51%.
CCN(CC)S(=O)(=O)c1ccc(C)c(NC(=S)N2CCN(c3ccccn3)CC2)c1 was read as Nrf2 ARE act 0%, Nrf2 block inconclusive, A549 viability 4% and Pin1 inh 8%.
Screening CCCCCOc1ccc(C(=O)CCN2CCOCC2)cc1 returned Nrf2 ARE act 20µM*, Nrf2 block inconclusive, A549 viability -6% and Pin1 inh -10%.
`CCCc1nc2ccccc2c(C(=O)OCC(=O)Nc2cccc(S(=O)(=O)N3CCOCC3)c2)c1CC` gave Nrf2 ARE act -1%, Nrf2 block inconclusive, A549 viability inconclusive and Pin1 inh 21%.
Clc1cccc(Cl)c1CSc1nnc(/C=C/c2ccccc2)o1 was read as Nrf2 ARE act 1%, A549 viability 2% and Pin1 inh 6%.
`O=S(=O)(NCC1CCCO1)c1ccc(-c2ccc(S(=O)(=O)NCC3CCCO3)cc2)cc1` (stereo not given) gave Nrf2 ARE act 1%, Nrf2 block 1.3µM*, A549 viability 2% and Pin1 inh -5%.
`O=C(O)c1cccc(S(=O)(=O)N2CCN(S(=O)(=O)c3ccc4c(c3)OCCO4)CC2)c1` gave Nrf2 block 3%, A549 viability -3% and Pin1 inh 1%.
Clc1cccc(-c2ccc3ncnc(NCc4cccs4)c3c2)c1 was read as Nrf2 ARE act 4%, Nrf2 block inconclusive, A549 viability -2% and Pin1 inh 6%.
`COc1ccc(C(CCN2CCOCC2)c2c(OC)cc(OC)c3c(-c4ccccc4)cc(=O)oc23)cc1` (stereo not given) gave Nrf2 ARE act 3%, Nrf2 block -23%, A549 viability -5% and Pin1 inh inconclusive.
For COc1ccc(N2CCN(C(=O)c3cn(C4CCCCC4)c(=O)c4c3c3ccccc3n4C)CC2)cc1 the results were Nrf2 ARE act 0%, Nrf2 block inconclusive, A549 viability -17% and Pin1 inh 28%.
Screening COc1ccc(CCNC(=O)c2ccc(N(C)S(=O)(=O)c3ccc(C)cc3)cc2)cc1 returned Nrf2 ARE act 0%, Nrf2 block inconclusive, A549 viability -7% and Pin1 inh 10%.
Screening COc1ccc(-c2ccoc2)cc1C1C2C=CCC(C)C2C(=O)N1Cc1ccccc1 (stereo not given) returned Nrf2 block inconclusive, A549 viability -15% and Pin1 inh inconclusive.
